Data on eleven molecules can be found in PubChem BioAssay (Tox21).

Test [1] is described as follows: qHTS assay to identify small molecule agonists of the vitamin D receptor (VDR) signaling pathway - cell viability counter screen (AID 743224). Note: series mostly up to about 63 µM; nearly all actives have a fitted effect of over 50% in size. The method in brief: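 Luminescence from CellTiter-Glo, read after 30 min at room temperature, reports viability of VDR-bla cells treated with compounds for 16 h at 37C in the wells used for the beta-lactamase FRET read.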

Test [2] is described as follows: qHTS assay to identify small molecule antagonists of the vitamin D receptor (VDR) signaling pathway - cell viability counter screen (AID 743225). Note: nearly all actives have a fitted effect of over 50% in size. A digest of the protocol: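 Read-out: CellTiter-Glo luminescence measured 30 min after reagent addition at room temperature. Cells were VDR-bla HEK 293T exposed 16 h at 37C, 5% CO2, to compound with 3 nM final calcitriol agonist.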

Test [3] is described as follows: qHTS assay to identify small molecule agonists of the NFkB signaling pathway (AID 1159509; active = well fitted curve in the direction sought with a large enough effect in the signal ratio in the repeat runs, not every such curve was filed as active; the % refers to the signal ratio; note: series mostly up to about 61 µM). The method in brief: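 NFkB-bla ME-180 cells carry a beta-lactamase reporter under an NF-kB response element. They were plated overnight, then exposed to compounds for 5 h at 37 C. Read-out is LiveBLAzer FRET after 1.5 hr at room temperature (405 nm excitation; 460/530 nm emission).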
Background: Quantitative high-throughput screening tests each substance at several concentrations.

The nature of test [4]: qHTS assay to identify small molecule agonists of the NFkB signaling pathway - cell viability counter screen (AID 1159515; calls by dose curve; note: series mostly up to about 61 µM; nearly all actives have a fitted effect of over 55% in size). A digest of the protocol: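 Luminescence from CellTiter-Glo (30 min, room temperature) gives viability, measured in the same wells as the beta-lactamase reporter read. Cells were NFkB-bla ME-180, 2,000 per well, treated 5 hr with compounds.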
Test [5] is described as follows: qHTS assay to identify small molecule agonists of the endoplasmic reticulum stress response signaling pathway (AID 1159516; active = well fitted activation curve with a large enough effect in the signal ratio in the repeat runs, not every such curve was filed as active; the % refers to the signal ratio). The method in brief: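 Read-out is beta-lactamase cleavage of a FRET substrate (405 nm excitation; 460 and 530 nm emissions) in ESRE-bla HeLa cells after a 5 hr compound exposure at 37 C. Substrate incubation ran 2 hr at room temperature.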

Test [6] is described as follows: qHTS assay to identify small molecule agonists of the endoplasmic reticulum stress response signaling pathway - cell viability counter screen (AID 1159517; calls by dose curve; note: nearly all actives have a fitted effect of over 50% in size; note: potency is the fitted concentration of half-maximal effect). A digest of the protocol:
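ESRE-bla HeLa cells, 1,500 per well, seeded overnight then treated with compounds for 5 hr at 37 C. After the beta-lactamase read, viability in the same wells is measured by CellTiter-Glo luminescence after 30 min at room temperature.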

Test [7] concerns the target Nuclear receptor ROR-gamma (Homo sapiens) (UniProt P51449). Briefly: qHTS assay to identify small molecule antagonists of the retinoid-related orphan receptor gamma (ROR-gamma) signaling pathway (AID 1159521; note: nearly all actives have a fitted effect of over 50% in size; note: potency is the fitted concentration of half-maximal effect). The method in brief: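 CHO Tet-on RORγ, RORE-luc reporter. Cpd 2 h pre-incubation, then dox hyclate 1 uM final, 16 h, 37 C/5% CO2. ONE-Glo luminescence; decrease = antagonist.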

The nature of test [8]: qHTS assay to identify small molecule agonists of the AP-1 signaling pathway - cell viability counter screen (AID 1159525; calls by dose curve; note: nearly all actives have a fitted effect of over 55% in size). The method in brief: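 AP-1-bla ME-180 cells in Opti-MEM with 0.5% dialyzed FBS, compound exposure 5 h at 37 C in 15-point titration. Viability read in the same wells as ATP content by CellTiter-Glo luminescence, normalised to tetra-n-octylammonium bromide and DMSO controls.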

Test [9] is described as follows: qHTS assay to identify small molecule agonists of the AP-1 signaling pathway (AID 1159526; calls by dose curve).
The target of test [10] is Retinoic acid receptor RXR-alpha (Homo sapiens) (UniProt P19793). The test can be described thus: qHTS assay to identify small molecule agonists of the RXR signaling pathway (AID 1159527; calls by dose curve; note: nearly all actives have a fitted effect of over 35% in size). The method in brief:
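Read-out: beta-lactamase FRET ratio (405 nm excitation, 460 and 530 nm emission) after 2 hr substrate loading at room temperature. Cells were RXR-alpha-UAS-bla HEK 293T treated with compounds for 16 hr in 2% charcoal-stripped FBS medium.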

The nature of test [11]: qHTS assay to identify small molecule agonists of the RXR signaling pathway - cell viability counter screen (AID 1159529). Note: nearly all actives have a fitted effect of over 50% in size. Note: potency is the fitted concentration of half-maximal effect. A digest of the protocol: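 HEK 293T RXRa-bla cells, 2% CS-FBS; 5 h settle; cpd 16 h 37 C, 5% CO2; CellTiter-Glo 30 min RT, luminescence. Tetraoctyl ammonium bromide as positive control.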
The nature of test [12]: qHTS assay to identify small molecule antagonists of the retinoid acid receptor (RAR) signaling pathway - cell viability counter screen (AID 1159551). Note: nearly all actives have a fitted effect of over 35% in size. The method in brief: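 Luminescent ATP quantitation (CellTiter-Glo) gave cell viability in C3RL4 cells exposed to test chemicals for 6 h at 37 C alongside 1 uM final retinol.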
Test [13] can be described thus: qHTS assay to identify small molecule antagonists of the estrogen related receptor (ERR) signaling pathway - cell viability counter screen (AID 1224818).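 Note: series mostly up to about 46 µM; viability measured after 17.5 h of compound exposure.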 The method in brief: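 Multiplexed counter screen to separate cytotoxic compounds from true ERR modulators. ERR cells received DMSO-dissolved compounds after a 6 h pre-incubation, were exposed 17.5 h at 37 C, then assayed with CellTiter-Fluor fluorescence.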

Test [14] in a line: qHTS assay to identify small molecule antagonists of the retinoic acid receptor (RAR) signaling pathway (AID 1159552; note: nearly all actives have a fitted effect of over 50% in size). The method in brief: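 Cells of the C3RL4 line were seeded, incubated overnight, then dosed with compounds in DMSO followed immediately by retinol (1 uM final). Six hours later luciferase detection reagent went in; signal was measured after 30 min at RT.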
The nature of test [15]: qHTS assay to identify small molecule agonists of the retinoic acid receptor (RAR) signaling pathway (AID 1159553). Note: potency is the fitted concentration of half-maximal effect. A digest of the protocol: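 Luminescence from a RARE-driven luciferase reporter in C3RL4 cells served as the read-out, measured after 30 min with detection reagent at room temperature. Compounds in DMSO were applied for 6 hr at 37 C following overnight seeding.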

A short description of test [16]: qHTS assay to identify small molecule antagonists of the retinoid-related orphan receptor gamma (ROR-gamma) signaling pathway - cell viability counter screen (AID 1159520). A digest of the protocol: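 Tet-on ROR gamma CHO cells were given compounds for 2 hr, then doxycycline hyclate at 1 uM final, and incubated 16 hr at 37 C. Viability was measured as ATP content by CellTiter-Glo luminescence.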

The structures appear in SMILES notation. Several values for one entry are separate records, joined by “and”; a condition that tells them apart may be missing. Identical values can stand only once. Records with an inconclusive call do not appear. Some compounds were tested as several samples or in several runs, with calls that do not always agree. Activity calls are given as the source filed them. Unless noted, calls come from the whole dose curve; as a rule, active = well fitted curve in the direction sought with a large enough effect in the repeat runs; inconclusive = weak or mixed curves; inactive = no such curve, though single readings can be large; an effect the other way counts as inactive or inconclusive.

Sequence of Retinoic acid receptor RXR-alpha (Homo sapiens) (P19793 whole entry, looked up): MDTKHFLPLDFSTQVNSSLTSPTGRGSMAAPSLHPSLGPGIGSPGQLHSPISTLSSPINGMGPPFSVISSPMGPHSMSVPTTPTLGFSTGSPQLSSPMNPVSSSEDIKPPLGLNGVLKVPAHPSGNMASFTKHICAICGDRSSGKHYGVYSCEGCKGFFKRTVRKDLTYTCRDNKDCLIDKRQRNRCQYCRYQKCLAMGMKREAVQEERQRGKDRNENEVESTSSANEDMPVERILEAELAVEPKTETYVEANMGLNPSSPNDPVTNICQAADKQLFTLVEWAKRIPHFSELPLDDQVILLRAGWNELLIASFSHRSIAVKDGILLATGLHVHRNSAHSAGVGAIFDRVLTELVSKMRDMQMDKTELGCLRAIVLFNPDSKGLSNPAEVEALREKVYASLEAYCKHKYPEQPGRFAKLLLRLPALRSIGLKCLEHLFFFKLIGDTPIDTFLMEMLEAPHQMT

With `NCCc1ccc(O)c(O)c1`, the Potency entry in test [1], in [2], in test [6], in test [7], in test [8] and in [9] was “inactive” each time. In addition, the Potency entry in test [10], in test [11] and in [12] was “inactive” in each case. In addition, the molecule was called inactive in test [3], in test [4], in test [5] and in [13].
Take `C=C1CC[C@H](O)CC1=C/C=C1\CCC[C@]2(C)[C@@H]([C@H](C)/C=C/[C@H](C)C(C)C)CC[C@@H]12`: the molecule was classed as inactive in [3], in test [4] and in [5]. Also, the Potency entry in [6], in [8], in test [12] and in test [14] was “inactive” throughout. For the same molecule, the Potency is 24.5 µM (active) in [11] and 61.1 µM (active) in [15].
`CC1=CC[C@H]2C[C@@H]1C2(C)C`: the Potency result in test [1], in [2], in test [7], in test [8], in test [9] and in [10] was “inactive” each time. In addition, the Potency entry in [11], in test [12], in test [14] and in [15] was “inactive” each time. Also, the call in [3], in [4] and in test [5] was inactive.
With `Clc1ccc(Cl)c(Cl)c1Cl`, the Potency result in test [1], in [2], in [6], in test [7], in [8] and in test [9] was “inactive” each time. The Potency entry in test [11] and in test [12] was “inactive” throughout. For the same molecule, the call in test [3], in test [4] and in test [5] was inactive.
`CN(C)c1ccc(C(=N)c2ccc(N(C)C)cc2)cc1`: the Potency result in test [2], in [6], in test [8], in test [9], in test [11] and in [14] was “inactive” in each case. Also, the molecule was called inactive in [3], in test [4] and in [5]. Further, the Potency was 21.4 µM (active) and 20.9 µM (active) in test [7]; 41.6 µM (active) in test [15].
On to `CC(C)n1c(/C=C/[C@@H](O)C[C@@H](O)CC(=O)O)c(-c2ccc(F)cc2)c2ccccc21`, for which the Potency entry in [1], in test [6], in test [8], in test [9], in test [10] and in [12] was “inactive” throughout. In addition, the call in test [3], in test [4] and in test [5] was inactive. For the same molecule, the Potency in test [7] was 486 nM (active) and 168 nM (active).
On to `C=C(C#N)C(=O)OCC`, for which the Potency result in test [1], in test [2], in test [6], in test [7], in [8] and in [9] was “inactive” each time. In addition, the Potency result in [10], in [11], in [12], in [14] and in [15] was “inactive” each time. In addition, the molecule was called inactive in [3], in test [4] and in test [5].
For the molecule `Cc1cc(Cc2ccc(N)c(C)c2)ccc1N`, the Potency result in [1], in test [2], in test [6], in [7], in test [8] and in [9] was “inactive” each time. Also, the Potency entry in [11], in [12], in [14] and in test [15] was “inactive” throughout. Moreover, the molecule was classed as inactive in test [3], in test [4] and in test [5].
For the molecule `ClC1=C(Cl)C(Cl)(Cl)C(Cl)=C1Cl`, the Potency entry in [1], in test [7], in [8], in test [9], in test [10] and in test [11] was “inactive” in each case. Moreover, the Potency entry in test [12] and in test [14] was “inactive” each time. Also, the result in test [3] and in test [4] was inactive. Moreover, the Potency was 27.7 µM (active) and 49 µM (active) in test [6]; 7.74 µM (active) and 6.11 µM (active) in test [16]; “inactive and 68.6 µM (active)” in test [15].
On to `COCC(C)O` (stereo not drawn), for which the Potency result in test [1], in test [2], in [6], in test [8], in test [9] and in [10] was “inactive” throughout. The Potency entry in test [11] and in test [12] was “inactive” each time. Besides, the call in [3], in test [4] and in [5] was inactive.
As to `Oc1ccc2ccccc2c1N=Nc1ccccc1`, the Potency result in test [1], in test [6], in [7], in test [8], in test [10] and in test [12] was “inactive” in each case. The Potency entry in test [14] is “inactive”. For the same molecule, the outcome in [3] and in test [4] was inactive. Further, the Potency in [15] is 12.2 µM (active).
